# Results: paper PMC7862700, “An all-to-all approach to the identification of sequence-specific readers for epigenetic DNA modifications on cytosine”
# How the values were obtained:
# Assay in all cases: DAPPL (digital affinity profiling via proximity ligation, sequencing); 10 mM Tris-HCl pH 7.5, 50 mM NaCl, 1 mM DTT, 4% glycerol, room temperature, 30 min; GST-TFs on glutathione beads, 16-mer random dsDNA library, 0.1% formaldehyde crosslink after washing; high values mean tight binding
# [1] = target: T1, FLI1 (Homo sapiens, UniProt Q01543 1-452); details: protein: recombinant; tags: N-terminal GST; dsDNA, one strand shown
# T1 sequence: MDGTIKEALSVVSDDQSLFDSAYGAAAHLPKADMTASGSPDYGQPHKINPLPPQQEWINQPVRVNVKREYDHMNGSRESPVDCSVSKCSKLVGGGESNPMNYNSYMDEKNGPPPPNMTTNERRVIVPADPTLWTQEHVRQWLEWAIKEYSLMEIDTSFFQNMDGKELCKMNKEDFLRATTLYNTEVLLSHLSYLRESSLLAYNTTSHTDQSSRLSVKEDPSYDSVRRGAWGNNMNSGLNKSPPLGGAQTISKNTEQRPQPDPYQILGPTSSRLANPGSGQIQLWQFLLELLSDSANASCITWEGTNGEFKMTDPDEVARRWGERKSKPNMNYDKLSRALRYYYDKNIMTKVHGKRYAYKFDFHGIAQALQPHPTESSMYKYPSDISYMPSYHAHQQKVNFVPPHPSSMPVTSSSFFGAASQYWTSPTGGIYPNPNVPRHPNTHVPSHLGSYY
# How it was run: (§1)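 Yeast served to express human transcription factors as GST fusions, which were then captured on glutathione beads and labelled with DNA barcodes. Pooled with a tag-only sample, they were incubated with 200 nmole of a 16-mer random double-stranded DNA library for 30 min at room temperature in Tris/NaCl/DTT/glycerol buffer, washed, crosslinked with 0.1% formaldehyde, ligated by proximity, amplified by PCR and sequenced. Dividing each hexamer's read frequency for a factor by its frequency for the tag-only sample gives the binding signal.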
# [2] = target: T2, ELK1 (Homo sapiens, UniProt P19419 1-428); details: protein: recombinant; tags: N-terminal GST; dsDNA, one strand shown
# T2 sequence: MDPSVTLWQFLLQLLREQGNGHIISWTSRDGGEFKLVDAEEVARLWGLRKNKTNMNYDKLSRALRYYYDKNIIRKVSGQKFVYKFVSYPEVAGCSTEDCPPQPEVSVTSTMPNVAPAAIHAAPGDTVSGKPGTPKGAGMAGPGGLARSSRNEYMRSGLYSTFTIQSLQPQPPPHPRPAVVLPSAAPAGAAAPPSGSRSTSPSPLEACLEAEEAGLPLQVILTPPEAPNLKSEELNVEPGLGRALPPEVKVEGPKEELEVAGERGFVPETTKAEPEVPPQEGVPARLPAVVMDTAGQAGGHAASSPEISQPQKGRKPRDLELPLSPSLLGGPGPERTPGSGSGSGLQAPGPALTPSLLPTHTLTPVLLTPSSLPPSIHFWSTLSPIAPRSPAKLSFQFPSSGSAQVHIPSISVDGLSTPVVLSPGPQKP
# How it was run: as §1
# [3] = target: T3, GABPA (Homo sapiens, UniProt Q06546 1-454); details: protein: recombinant; tags: N-terminal GST; dsDNA, one strand shown
# T3 sequence: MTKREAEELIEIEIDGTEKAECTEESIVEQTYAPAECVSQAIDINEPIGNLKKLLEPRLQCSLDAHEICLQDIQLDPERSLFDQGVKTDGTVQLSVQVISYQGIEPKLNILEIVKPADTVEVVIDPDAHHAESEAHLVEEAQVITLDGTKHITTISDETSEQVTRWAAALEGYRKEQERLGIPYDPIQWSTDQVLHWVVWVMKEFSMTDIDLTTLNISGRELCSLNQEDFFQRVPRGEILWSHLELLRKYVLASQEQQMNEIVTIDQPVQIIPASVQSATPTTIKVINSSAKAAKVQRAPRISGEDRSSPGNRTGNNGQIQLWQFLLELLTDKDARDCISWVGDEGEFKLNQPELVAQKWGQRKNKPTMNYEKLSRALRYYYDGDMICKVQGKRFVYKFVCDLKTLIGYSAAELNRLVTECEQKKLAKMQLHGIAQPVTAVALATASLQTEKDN
# How it was run: as §1
# [4] = target: T4, ERG (Homo sapiens, UniProt P11308 1-479); details: protein: recombinant; tags: N-terminal GST; dsDNA, one strand shown
# T4 sequence: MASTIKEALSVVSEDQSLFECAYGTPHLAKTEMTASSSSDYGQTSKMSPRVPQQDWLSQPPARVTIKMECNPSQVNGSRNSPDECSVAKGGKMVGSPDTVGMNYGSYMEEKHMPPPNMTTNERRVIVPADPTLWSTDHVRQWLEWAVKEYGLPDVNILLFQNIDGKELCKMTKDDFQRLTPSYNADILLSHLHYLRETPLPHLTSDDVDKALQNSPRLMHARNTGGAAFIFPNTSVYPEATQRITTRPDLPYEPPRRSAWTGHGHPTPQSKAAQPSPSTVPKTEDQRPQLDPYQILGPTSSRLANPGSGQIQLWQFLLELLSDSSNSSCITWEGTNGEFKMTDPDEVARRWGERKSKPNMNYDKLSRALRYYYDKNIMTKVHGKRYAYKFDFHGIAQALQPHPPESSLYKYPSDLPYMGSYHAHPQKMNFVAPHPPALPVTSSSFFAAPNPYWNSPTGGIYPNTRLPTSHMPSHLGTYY
# How it was run: as §1
# [5] = target: ELF1 (Homo sapiens, UniProt P32519 1-619); details: protein: recombinant; tags: N-terminal GST; dsDNA, one strand shown
# How it was run: as §1
# [6] = target: T5, EHF (Homo sapiens, UniProt Q9NZC4 1-300); details: protein: recombinant; tags: N-terminal GST; dsDNA, one strand shown
# T5 sequence: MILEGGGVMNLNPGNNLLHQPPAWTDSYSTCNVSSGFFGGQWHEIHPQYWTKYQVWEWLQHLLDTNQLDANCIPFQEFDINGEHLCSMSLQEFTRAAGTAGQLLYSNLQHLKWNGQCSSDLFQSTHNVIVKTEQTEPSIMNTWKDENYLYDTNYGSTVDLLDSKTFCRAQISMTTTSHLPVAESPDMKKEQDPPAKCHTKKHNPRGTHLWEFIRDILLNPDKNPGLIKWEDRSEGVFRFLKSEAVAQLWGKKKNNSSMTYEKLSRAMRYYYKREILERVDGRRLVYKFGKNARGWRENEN
# How it was run: as §1
# [7] = target: SPI1 (Homo sapiens, UniProt P17947 1-270); details: protein: recombinant; tags: N-terminal GST; dsDNA, one strand shown
# How it was run: as §1
# [8] = target: SPIB (Homo sapiens, UniProt Q01892 1-262); details: protein: recombinant; tags: N-terminal GST; dsDNA, one strand shown
# How it was run: as §1
# [9] = target: T6, ELK3 (Homo sapiens, UniProt P41970 1-407); details: protein: recombinant; tags: N-terminal GST; dsDNA, one strand shown
# T6 sequence: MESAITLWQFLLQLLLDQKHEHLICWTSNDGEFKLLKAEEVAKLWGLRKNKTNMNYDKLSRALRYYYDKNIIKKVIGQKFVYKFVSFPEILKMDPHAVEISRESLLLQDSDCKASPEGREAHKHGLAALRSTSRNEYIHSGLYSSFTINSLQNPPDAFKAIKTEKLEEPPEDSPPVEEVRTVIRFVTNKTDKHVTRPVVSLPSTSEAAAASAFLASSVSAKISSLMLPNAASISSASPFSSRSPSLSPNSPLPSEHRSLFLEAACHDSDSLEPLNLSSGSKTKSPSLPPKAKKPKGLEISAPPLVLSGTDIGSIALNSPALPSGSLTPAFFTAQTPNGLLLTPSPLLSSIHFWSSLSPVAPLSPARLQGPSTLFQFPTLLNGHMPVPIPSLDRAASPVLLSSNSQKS
# How it was run: as §1
# [10] = target: T7, FEV (Homo sapiens, UniProt Q99581 1-238); details: protein: recombinant; tags: N-terminal GST; dsDNA, one strand shown
# T7 sequence: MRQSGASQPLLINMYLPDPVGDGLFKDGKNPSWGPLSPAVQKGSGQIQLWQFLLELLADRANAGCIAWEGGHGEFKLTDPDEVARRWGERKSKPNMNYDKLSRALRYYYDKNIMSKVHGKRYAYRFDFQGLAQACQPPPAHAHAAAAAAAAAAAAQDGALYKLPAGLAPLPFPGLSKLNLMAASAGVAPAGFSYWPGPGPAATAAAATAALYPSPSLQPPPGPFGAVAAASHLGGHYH
# How it was run: as §1
# [11] = target: ETV5 (Homo sapiens, UniProt P41161 1-510); details: protein: recombinant; tags: N-terminal GST; dsDNA, one strand shown
# How it was run: as §1
# [12] = target: HSF1 (Homo sapiens, UniProt Q00613 1-529); details: protein: recombinant; tags: N-terminal GST; chain copies: 3; dsDNA, one strand shown
# How it was run: as §1
# [13] = target: T8, SPIC (Homo sapiens, UniProt Q8N5J4 1-248); details: protein: recombinant; tags: N-terminal GST; dsDNA, one strand shown
# T8 sequence: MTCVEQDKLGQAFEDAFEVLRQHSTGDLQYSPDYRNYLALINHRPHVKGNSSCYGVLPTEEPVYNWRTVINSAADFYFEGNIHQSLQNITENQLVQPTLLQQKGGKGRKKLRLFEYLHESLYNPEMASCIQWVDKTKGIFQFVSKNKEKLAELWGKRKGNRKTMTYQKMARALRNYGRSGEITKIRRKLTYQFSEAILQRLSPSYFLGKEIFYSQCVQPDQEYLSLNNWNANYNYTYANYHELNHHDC
# How it was run: as §1
# [14] = target: ELF4 (Homo sapiens, UniProt Q99607 1-663); details: protein: recombinant; tags: N-terminal GST; dsDNA, one strand shown
# How it was run: as §1
# [15] = target: T9, ELK4 (Homo sapiens, UniProt P28324-2 1-405); details: protein: recombinant; tags: N-terminal GST; dsDNA, one strand shown
# T9 sequence: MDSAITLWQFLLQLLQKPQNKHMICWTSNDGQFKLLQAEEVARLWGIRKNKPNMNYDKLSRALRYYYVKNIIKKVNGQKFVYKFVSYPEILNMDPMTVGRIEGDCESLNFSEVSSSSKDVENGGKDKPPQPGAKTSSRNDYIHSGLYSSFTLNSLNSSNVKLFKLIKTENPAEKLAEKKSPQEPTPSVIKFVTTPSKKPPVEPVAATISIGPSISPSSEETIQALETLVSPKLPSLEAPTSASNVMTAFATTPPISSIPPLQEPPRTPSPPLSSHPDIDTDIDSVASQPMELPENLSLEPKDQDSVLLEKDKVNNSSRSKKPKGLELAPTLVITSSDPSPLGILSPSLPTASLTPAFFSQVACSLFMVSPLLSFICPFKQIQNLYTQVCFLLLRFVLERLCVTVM
# How it was run: as §1
# [16] = target: T10, ETV2 (Homo sapiens, UniProt O00321 1-342); details: protein: recombinant; tags: N-terminal GST; dsDNA, one strand shown
# T10 sequence: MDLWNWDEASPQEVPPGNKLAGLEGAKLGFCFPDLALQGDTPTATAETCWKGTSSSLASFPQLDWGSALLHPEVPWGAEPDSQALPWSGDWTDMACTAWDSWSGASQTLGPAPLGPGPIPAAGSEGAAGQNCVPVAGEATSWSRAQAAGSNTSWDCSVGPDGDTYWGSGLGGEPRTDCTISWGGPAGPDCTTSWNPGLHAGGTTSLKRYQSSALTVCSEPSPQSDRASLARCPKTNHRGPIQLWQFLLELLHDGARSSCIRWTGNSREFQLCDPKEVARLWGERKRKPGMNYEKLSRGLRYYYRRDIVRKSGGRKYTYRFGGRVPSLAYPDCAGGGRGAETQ
# How it was run: as §1
# [17] = target: T11, ELF3 (Homo sapiens, UniProt P78545 1-371); details: protein: recombinant; tags: N-terminal GST; dsDNA, one strand shown
# T11 sequence: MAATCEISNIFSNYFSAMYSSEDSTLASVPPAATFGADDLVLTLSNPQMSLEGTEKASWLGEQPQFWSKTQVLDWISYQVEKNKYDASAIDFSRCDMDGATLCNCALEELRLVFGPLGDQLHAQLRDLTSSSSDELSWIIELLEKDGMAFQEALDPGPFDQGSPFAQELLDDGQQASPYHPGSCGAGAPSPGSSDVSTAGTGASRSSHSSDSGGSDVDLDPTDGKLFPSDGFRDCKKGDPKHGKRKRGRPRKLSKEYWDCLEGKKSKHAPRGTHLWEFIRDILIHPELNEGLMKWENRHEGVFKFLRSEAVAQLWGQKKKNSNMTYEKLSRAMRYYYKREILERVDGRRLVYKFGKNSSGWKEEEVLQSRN
# How it was run: as §1
# [18] = target: CRX (Homo sapiens, UniProt O43186 1-299); details: protein: recombinant; tags: N-terminal GST; dsDNA, one strand shown
# How it was run: as §1
# [19] = target: ETV1 (Homo sapiens, UniProt P50549 1-477); details: protein: recombinant; tags: N-terminal GST; dsDNA, one strand shown
# How it was run: as §1
# Chain of ETV1 (P50549 whole entry): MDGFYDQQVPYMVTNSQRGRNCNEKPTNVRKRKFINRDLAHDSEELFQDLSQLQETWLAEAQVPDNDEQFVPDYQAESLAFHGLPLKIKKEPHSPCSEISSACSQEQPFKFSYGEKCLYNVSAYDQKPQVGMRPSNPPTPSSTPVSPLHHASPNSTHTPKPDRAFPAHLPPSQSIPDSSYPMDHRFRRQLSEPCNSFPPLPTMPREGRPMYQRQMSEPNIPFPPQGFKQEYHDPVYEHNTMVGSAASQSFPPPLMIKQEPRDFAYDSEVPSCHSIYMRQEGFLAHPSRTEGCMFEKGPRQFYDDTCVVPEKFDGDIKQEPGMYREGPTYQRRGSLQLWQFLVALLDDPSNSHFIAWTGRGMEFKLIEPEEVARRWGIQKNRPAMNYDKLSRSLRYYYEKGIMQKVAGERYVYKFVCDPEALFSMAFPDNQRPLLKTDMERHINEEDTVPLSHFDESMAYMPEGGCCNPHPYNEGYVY
# Chain of SPIB (Q01892 whole entry): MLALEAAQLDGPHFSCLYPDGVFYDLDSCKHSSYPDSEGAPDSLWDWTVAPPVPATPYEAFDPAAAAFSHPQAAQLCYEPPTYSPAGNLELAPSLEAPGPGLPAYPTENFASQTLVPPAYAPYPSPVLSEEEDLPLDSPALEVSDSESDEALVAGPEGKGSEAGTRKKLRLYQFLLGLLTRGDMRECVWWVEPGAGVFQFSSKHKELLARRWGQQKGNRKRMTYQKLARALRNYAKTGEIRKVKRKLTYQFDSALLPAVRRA
# Chain of ELF1 (P32519 whole entry): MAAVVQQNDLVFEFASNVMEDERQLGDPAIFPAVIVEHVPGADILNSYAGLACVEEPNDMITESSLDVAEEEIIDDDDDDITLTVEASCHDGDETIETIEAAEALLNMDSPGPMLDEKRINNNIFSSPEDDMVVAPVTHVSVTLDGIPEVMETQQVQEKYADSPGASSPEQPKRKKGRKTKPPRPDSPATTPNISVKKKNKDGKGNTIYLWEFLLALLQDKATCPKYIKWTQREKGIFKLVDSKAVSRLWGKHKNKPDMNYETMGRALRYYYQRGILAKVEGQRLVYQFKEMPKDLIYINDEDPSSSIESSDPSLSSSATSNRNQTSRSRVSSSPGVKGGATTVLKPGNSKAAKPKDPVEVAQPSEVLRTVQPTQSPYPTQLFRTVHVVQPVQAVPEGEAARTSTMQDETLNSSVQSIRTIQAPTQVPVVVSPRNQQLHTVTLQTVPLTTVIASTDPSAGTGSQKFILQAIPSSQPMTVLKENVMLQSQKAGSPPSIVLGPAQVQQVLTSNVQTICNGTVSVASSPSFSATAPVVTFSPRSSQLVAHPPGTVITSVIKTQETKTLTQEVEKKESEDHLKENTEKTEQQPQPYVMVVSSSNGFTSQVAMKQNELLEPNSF
# Chain of CRX (O43186 whole entry): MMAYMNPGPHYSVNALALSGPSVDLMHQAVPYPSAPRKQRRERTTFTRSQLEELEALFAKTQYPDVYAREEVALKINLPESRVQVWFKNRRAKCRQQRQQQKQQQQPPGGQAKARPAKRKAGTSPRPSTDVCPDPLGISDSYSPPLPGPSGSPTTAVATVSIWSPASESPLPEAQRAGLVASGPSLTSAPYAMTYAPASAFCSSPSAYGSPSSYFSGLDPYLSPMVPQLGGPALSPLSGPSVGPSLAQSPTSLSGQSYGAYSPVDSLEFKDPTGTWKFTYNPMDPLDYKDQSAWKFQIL
# Chain of ELF4 (Q99607 whole entry): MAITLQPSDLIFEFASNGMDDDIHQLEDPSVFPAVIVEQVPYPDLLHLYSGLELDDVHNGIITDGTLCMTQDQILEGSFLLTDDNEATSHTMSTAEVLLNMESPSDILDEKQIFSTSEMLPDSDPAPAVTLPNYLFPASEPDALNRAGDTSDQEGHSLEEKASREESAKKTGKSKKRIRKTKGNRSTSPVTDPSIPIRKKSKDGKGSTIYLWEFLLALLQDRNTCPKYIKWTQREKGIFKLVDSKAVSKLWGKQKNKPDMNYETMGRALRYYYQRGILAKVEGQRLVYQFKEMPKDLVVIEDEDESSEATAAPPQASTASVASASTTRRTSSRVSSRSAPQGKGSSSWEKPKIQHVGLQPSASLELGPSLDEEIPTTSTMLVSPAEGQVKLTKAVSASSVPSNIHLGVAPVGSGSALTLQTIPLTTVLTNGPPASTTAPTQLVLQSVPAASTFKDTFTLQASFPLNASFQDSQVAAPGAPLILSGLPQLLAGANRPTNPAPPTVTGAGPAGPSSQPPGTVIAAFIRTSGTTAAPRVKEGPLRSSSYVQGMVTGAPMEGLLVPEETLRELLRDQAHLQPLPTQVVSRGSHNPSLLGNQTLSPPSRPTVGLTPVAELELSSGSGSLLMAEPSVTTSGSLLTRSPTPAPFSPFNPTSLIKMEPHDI
# Chain of ETV5 (P41161 whole entry): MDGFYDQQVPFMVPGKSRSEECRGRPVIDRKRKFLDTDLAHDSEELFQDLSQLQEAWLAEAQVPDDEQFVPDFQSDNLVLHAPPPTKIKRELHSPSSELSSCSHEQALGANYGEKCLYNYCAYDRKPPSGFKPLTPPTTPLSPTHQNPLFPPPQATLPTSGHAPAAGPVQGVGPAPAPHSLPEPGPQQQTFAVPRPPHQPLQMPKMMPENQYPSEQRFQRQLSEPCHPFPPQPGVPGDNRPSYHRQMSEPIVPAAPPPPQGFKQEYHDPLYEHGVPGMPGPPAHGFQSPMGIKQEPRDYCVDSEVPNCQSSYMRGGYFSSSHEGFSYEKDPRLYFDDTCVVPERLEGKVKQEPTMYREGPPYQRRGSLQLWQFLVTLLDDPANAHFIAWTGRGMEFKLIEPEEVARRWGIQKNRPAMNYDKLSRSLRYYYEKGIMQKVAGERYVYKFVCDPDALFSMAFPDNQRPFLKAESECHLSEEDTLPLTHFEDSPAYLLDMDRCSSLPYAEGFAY
# Chain of HSF1 (Q00613 whole entry): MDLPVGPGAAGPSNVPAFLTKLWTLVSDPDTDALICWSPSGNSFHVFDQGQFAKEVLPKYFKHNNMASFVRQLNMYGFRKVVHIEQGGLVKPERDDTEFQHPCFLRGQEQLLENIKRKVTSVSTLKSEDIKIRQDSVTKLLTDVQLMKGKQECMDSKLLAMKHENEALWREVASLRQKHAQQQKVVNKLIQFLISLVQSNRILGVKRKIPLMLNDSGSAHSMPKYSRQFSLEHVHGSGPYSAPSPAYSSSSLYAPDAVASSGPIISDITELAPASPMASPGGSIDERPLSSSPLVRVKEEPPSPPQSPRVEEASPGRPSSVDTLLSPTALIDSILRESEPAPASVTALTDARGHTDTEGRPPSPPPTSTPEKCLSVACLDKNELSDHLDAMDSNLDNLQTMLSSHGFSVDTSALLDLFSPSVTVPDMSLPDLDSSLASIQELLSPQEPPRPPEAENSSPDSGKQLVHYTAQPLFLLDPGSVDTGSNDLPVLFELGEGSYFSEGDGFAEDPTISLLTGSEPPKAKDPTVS
sequence,measurement,setting,value
TGCTAG,binding signal,[1],"1.11 fold enrichment (6-mer frequency, TF over GST control)"
same,binding signal,[2],"1.08 fold enrichment (6-mer frequency, TF over GST control)"
same,binding signal,[3],"1.08 fold enrichment (6-mer frequency, TF over GST control)"
same,binding signal,[4],"1.11 fold enrichment (6-mer frequency, TF over GST control)"
same,binding signal,[5],"1.16 fold enrichment (6-mer frequency, TF over GST control)"
same,binding signal,[6],"1.1 fold enrichment (6-mer frequency, TF over GST control)"
same,binding signal,[7],"1.2 fold enrichment (6-mer frequency, TF over GST control)"
same,binding signal,[8],"1.19 fold enrichment (6-mer frequency, TF over GST control)"
same,binding signal,[9],"1.03 fold enrichment (6-mer frequency, TF over GST control)"
same,binding signal,[10],"1.15 fold enrichment (6-mer frequency, TF over GST control)"
same,binding signal,[11],"1.3 fold enrichment (6-mer frequency, TF over GST control)"
same,binding signal,[12],"1.94 fold enrichment (6-mer frequency, TF over GST control)"
same,binding signal,[13],"1.17 fold enrichment (6-mer frequency, TF over GST control)"
same,binding signal,[14],"1.19 fold enrichment (6-mer frequency, TF over GST control)"
same,binding signal,[15],"1.26 fold enrichment (6-mer frequency, TF over GST control)"
same,binding signal,[16],"1.01 fold enrichment (6-mer frequency, TF over GST control)"
same,binding signal,[17],"1.34 fold enrichment (6-mer frequency, TF over GST control)"
same,binding signal,[18],"1.21 fold enrichment (6-mer frequency, TF over GST control)"
same,binding signal,[19],"1.17 fold enrichment (6-mer frequency, TF over GST control)"
